An excerpt weighted towards active compounds, which were near 7.4% of everything screened.
p53 reactivator: restores transcriptional activity of mutant p53; H1299 p53-A138V BP100-luciferase reporter, luminescence, 24 h; Potency, µM (highest dose often 92.2 µM), for the others: top-dose activity change, positive = activation, actives largely listed as activators; 320,000 compounds, 0.063% hits; AID 504706; further: % of control where 0% means no effect; nearly all actives have a fitted effect of over 45% in size
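H1299 (p53-null), stable ts p53-A138V + BP100-Luc; 1000 cells/well, Opti-MEM/10% FBS; cpd 4 pt, 1:5; 24 h, 37 deg C, 5% CO2; detection reagent 10 min RT; luminescence.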
SMN2 splice up: enhancers of SMN2 splice variant expression; HEK293 SMN2-luciferase splicing reporter, luminescence, 30-36 h; 210,000 compounds, 2.8% hits; AID 1458; Potency, µM (highest dose often 46.1 µM), for the others: at the top dose activity change, positive = activation, hits mostly activators; further: % of control where 0% means no effect; nearly all actives have a fitted effect of over 55% in size
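qHTS luciferase splicing reporter: luminescence rises when SMN2 exon 7 is included in transfected HEK293 cells. Compound exposure lasted 30-36 h at 37C, with 4.5 mM final sodium butyrate as control, followed by a ONE-Glo read.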
NPC1 prom act: activators of NPC1 promoter; 320,000 compounds, 2.4% hits; Huh7 NPC1 promoter luciferase reporter, 24 h; Potency, µM (highest dose often 9.22 µM), for the others: at the highest dose activation, hits mostly activators; further: % of control where 0% means no effect; nearly all actives have a fitted effect of over 60% in size
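Stably transfected Huh7 (NPC1 promoter→luciferase), 1500 cells/well in Opti-MEM + 10% FBS, 2 h settle, then compound 24 h at 37 °C. Luminescence after 10 min with Amplite reagent.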
Rab9 promoter act: activators of Rab9 promoter | Potency, µM (top dose mostly 9.22 µM), for the others: top-dose activation, negative = inhibition, usual class: activators | 320,000 compounds, 2.8% hits | Huh7 Rab9 promoter-luciferase reporter, luminescence, 24 h | AID 485297; further: % of control where 0% means no effect; nearly all actives have a fitted effect of over 60% in size
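Quantitative HTS format; Huh7 Rab9-luciferase reporter cells (1500/well) receive compound 2 h post-plating, incubate 24 h at 37 °C, then get luciferase reagent for 10 min before luminescence reading.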
ELG1 genotox: genotoxicity induction in ELG1-luciferase HEK293T cells; HEK293T ELG1-luciferase reporter, luminescence, 16 h; Potency, µM (top dose mostly 46 µM), without a hit: at the highest dose activity change, positive = activation, hits mostly activators; 330,000 compounds, 1.3% hits; AID 504466; further: % of control where 0% means no effect; nearly all actives have a fitted effect of over 60% in size
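HEK293T cells expressing luciferase-tagged ELG1 were treated with compound or DMSO for 16 hr at 37°C. Luciferase activity was then read after 30 min with ONE-Glo at room temperature; rising signal flags genetic stress.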
FLuc modulator: inhibits or activates purified firefly luciferase, miR-21 counter-screen; P08659; purified FLuc, Km substrates, luminescence inhibition; Potency, µM (top dose mostly 57.5 µM), without a hit: at the top dose activity change, negative = inhibition, hits mostly inhibitors; 360,000 compounds, 6.9% hits; AID 588342;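 further: plate controls were vehicle for no effect and reference inhibitor for full effect; nearly all actives have a fitted effect of over 55% in size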
Target sequence (P08659 whole entry, looked up): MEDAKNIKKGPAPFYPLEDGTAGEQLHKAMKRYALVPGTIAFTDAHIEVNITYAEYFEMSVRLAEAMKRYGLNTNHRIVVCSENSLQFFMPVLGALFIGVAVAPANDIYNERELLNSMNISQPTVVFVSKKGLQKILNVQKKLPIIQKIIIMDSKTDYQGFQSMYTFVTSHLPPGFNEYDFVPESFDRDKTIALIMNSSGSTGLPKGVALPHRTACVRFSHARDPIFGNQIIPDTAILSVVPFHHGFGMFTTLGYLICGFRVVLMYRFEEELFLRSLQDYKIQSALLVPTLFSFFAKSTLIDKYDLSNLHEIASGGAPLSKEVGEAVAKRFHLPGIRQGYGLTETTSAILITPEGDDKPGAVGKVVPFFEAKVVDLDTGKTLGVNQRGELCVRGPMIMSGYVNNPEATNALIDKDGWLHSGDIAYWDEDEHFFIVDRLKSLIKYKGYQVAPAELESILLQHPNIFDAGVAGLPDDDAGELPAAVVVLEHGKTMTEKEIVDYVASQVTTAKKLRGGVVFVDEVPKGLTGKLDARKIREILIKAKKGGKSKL
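Purified P. pyralis luciferase (10nM final) with 10uM D-luciferin and 10uM ATP (Km levels) in 50mM Tris acetate pH 7.5, 10mM Mg acetate, 0.01% Tween-20, 0.05% BSA; qHTS 6-point titration, ~60 µM downward; luminescence read.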
Active calls of the source: *; ? = inconclusive; nt = no result shown; [ ] = remark or other dose. The call rests on the fitted dose curve; in most records, active means well fitted curve in the direction sought with a large enough effect; inconclusive means small, poorly fitted or top-dose-only effect, or another doubt; inactive means no such curve, though single readings can be large; an effect the other way counts as inactive or inconclusive. Potency means the concentration at half of the fitted maximal effect.

SMILES | p53 reactivator | SMN2 splice up | NPC1 prom act | Rab9 promoter act | ELG1 genotox | FLuc modulator
COc1cccc(NC(=O)C2CCCN2C(=O)NC2CCCCC2)c1 (centres undefined) | 1% | nt | 1% | 0% | 5% | 0%
Nc1nc2ccc(C(=O)Nc3ccccc3)cc2s1 | ? | nt | 3.5µM* | 3.2µM* | ? | 19µM*
Cc1nc(N=Nc2ccc(O)cc2)n[nH]1 | ? | nt | 3.2µM* | ? | ? | 17µM*
CCN(Cc1ccccc1)C(=O)Cn1c(=O)n(-c2ccc(F)c(Cl)c2)c(=O)c2sc3ccccc3c21 | nt | 7% | nt | nt | nt | -2%
COc1ccc(Br)cc1CNC(=O)CCCn1c(=O)c2cccn2c2cccnc21 | nt | nt | nt | nt | nt | -1%
CCOC(=O)N1CCN(C(=O)Cn2nc(C)n3nc(-c4ccc(CC)cc4)cc3c2=O)CC1 | -2% | nt | 6% | 6% | 14% | 4.8µM*
CC(=O)Nc1ccc(NCC(=O)c2ccccc2)cc1 | 17% | nt | -2% | 0% | 9% | 15µM*
COC(=O)c1ccccc1N=Nc1c(N)[nH][nH]c1=O | 1% | nt | -2% | -4% | -8% | 11µM*
COCCCC1CCN(C(=O)c2cc(COc3cc(C)ccc3C)on2)CC1 | ? | nt | 2.5µM* | 3.5µM* | ? | 12µM*
O=C(N/N=C\c1cccc(Cl)c1)c1n[nH]c2c1CCCC2 | ? | 13µM* | 2.5µM* | 0.71µM* | ? | 1.7µM*
COc1ccc(C(=O)N2CCN(c3ccccc3)CC2)cc1S(=O)(=O)N1CCOCC1 | 0% | nt | -4% | 9% | 6% | -3%
Cc1cccc(CNc2cc(-c3ccc(N(C)C)cc3)ncn2)c1 | nt | -12% | nt | nt | nt | nt
c1ccc2oc(-c3csc(NCC4CCCO4)n3)cc2c1 (centres undefined) | 5% | ? | 1.6µM* | 0.4µM* | 2.3µM* | 1.5µM*
CC1CCCCN1S(=O)(=O)c1ccc2c(c1)oc(=O)n2CC(=O)Nc1ccc(Cl)cc1 (centres undefined) | nt | nt | nt | nt | nt | -16%
O=C(Nc1nnc(SCc2ccccc2)s1)c1cccs1 | ? | ? | 24% | 21% | 15µM* | ?
O=C(Nc1nnc(S(=O)(=O)N2CCOCC2)s1)c1ccccc1 | 24% | nt | 19% | ? | 8% | ?
CC(C)c1ccc(NC(=O)COC(=O)CSc2nnc(N)s2)cc1 | ? | 2% | 0% | 3% | 0% | 15µM*
O=C(Cn1c(=O)n(-c2ccc(F)c(Cl)c2)c(=O)c2sc3ccccc3c21)NC1CCCCC1 | nt | 6% | nt | nt | nt | 0%
CCCN(CC(=O)Nc1ccccc1C)C(=O)c1ccc2ccccc2n1 | 3% | nt | -6% | 3% | 0% | 2%
O=C(Nc1nc(-c2cccs2)cs1)c1ccc(Cl)cc1 | ? | 6% | 14% | 16% | ? | 11µM*
COC(=O)C1=C(C)NC(C)=C(C(=O)OC(C)C)[C@H]1c1cccc2nonc12 | nt | -12%[20.6 µM] | nt | nt | nt | nt
Cc1ccc(Nc2c(-c3cc(Br)ccc3F)nc3cc(C)ccn23)cc1 | nt | -2% | nt | nt | nt | -1%
COc1ccc(OC)c(S(=O)(=O)NCCc2sc(C)nc2C)c1 | nt | nt | nt | nt | nt | 1%
CCc1ccc(-n2c(=S)sc3c(=O)n(-c4ccccc4C)c(SCC(=O)O)nc32)cc1 | -1% | nt | -3% | 0% | -2% | 2%
O=C(O)c1ccc(/C=N/NC(=O)c2cc3c(ccc4ccccc43)o2)cc1 | 1% | nt | -2% | 11% | 0% | 6µM*
COc1cccc(/C=N/Nc2snc(SC)c2C#N)c1O | ? | -62% | 1% | 3% | 3% | 4.8µM*
O=C(CC(c1ccccc1)c1ccccc1)Nc1ccc2c(c1)OCCO2 | -4% | -19% | -6% | 1% | 0% | -17%
